# Data: publication PMC8384837, “Expanding the binding specificity for RNA recognition by a PUF domain”
# Tests used:
# Test in all cases: yeast three-hybrid, YBZ-1, SC-Leu-His + 0.5 mM 3-AT, 4 days
# Settings in all cases: tags: N-Gal4 AD-HA kept; label: inside an RPR1-promoter hybrid RNA with tandem MS2 sites; ssRNA
# PUM1 PUF domain R2-LWT = PUM1 PUF domain R2-LWT (Homo sapiens, UniProt Q14671 828-1176, N899L;Y900W;Q903T)
# Outline: (§1)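 The interaction score is the logarithmic change in variant frequency from input to selection. It uses log2, with a pseudocount of 1 for absent variants, and frequencies came from PCR-amplified, Illumina-sequenced repeat regions. The libraries were Pumilio-1 PUF domains randomized at the three base-contacting residues per repeat, co-expressed with matching RNA elements in strain YBZ-1 (LexA–MS2 coat fusion, HIS3 reporter). Plating lasted four days on SC-Leu (input) or SC-Leu-His + 0.5 mM 3-AT (selection).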
# PUM1 PUF domain R4-APM = PUM1 PUF domain R4-APM (Homo sapiens, UniProt Q14671 828-1176, N971A;H972P;Q975M)
# Outline: as §1
# PUM1 PUF domain R4-WAC = PUM1 PUF domain R4-WAC (Homo sapiens, UniProt Q14671 828-1176, N971W;H972A;Q975C)
# Outline: as §1
# PUM1 PUF domain R3-ACF = PUM1 PUF domain R3-ACF (Homo sapiens, UniProt Q14671 828-1176, C935A;R936C;Q939F)
# Outline: as §1
# PUM1 PUF domain R3-PWL = PUM1 PUF domain R3-PWL (Homo sapiens, UniProt Q14671 828-1176, C935P;R936W;Q939L)
# Outline: as §1
# PUM1 PUF domain R8-MRR = PUM1 PUF domain R8-MRR (Homo sapiens, UniProt Q14671 828-1176, N1122M;Y1123R;Q1126R)
# Outline: as §1
# PUM1 PUF domain R8-VYP = PUM1 PUF domain R8-VYP (Homo sapiens, UniProt Q14671 828-1176, N1122V;Q1126P)
# Outline: as §1
# PUM1 PUF domain R5-PHG = PUM1 PUF domain R5-PHG (Homo sapiens, UniProt Q14671 828-1176, C1007P;R1008H;Q1011G)
# Outline: as §1
# PUM1 PUF domain R5-RHC = PUM1 PUF domain R5-RHC (Homo sapiens, UniProt Q14671 828-1176, C1007R;R1008H;Q1011C)
# Outline: as §1
# PUM1 PUF domain R8-FYR = PUM1 PUF domain R8-FYR (Homo sapiens, UniProt Q14671 828-1176, N1122F;Q1126R)
# Outline: as §1
# PUM1 PUF domain R8-MHR = PUM1 PUF domain R8-MHR (Homo sapiens, UniProt Q14671 828-1176, N1122M;Y1123H;Q1126R)
# Outline: as §1
# PUM1 PUF domain R3-SRS = PUM1 PUF domain R3-SRS (Homo sapiens, UniProt Q14671 828-1176, C935S;Q939S)
# Outline: as §1
# PUM1 PUF domain R1-KVR = PUM1 PUF domain R1-KVR (Homo sapiens, UniProt Q14671 828-1176, S863K;R864V;Q867R)
# Outline: as §1
# PUM1 PUF domain R1-RLC = PUM1 PUF domain R1-RLC (Homo sapiens, UniProt Q14671 828-1176, S863R;R864L;Q867C)
# Outline: as §1
# PUM1 PUF domain R1-RHR = PUM1 PUF domain R1-RHR (Homo sapiens, UniProt Q14671 828-1176, S863R;R864H;Q867R)
# Outline: as §1
# PUM1 PUF domain R5-RWS = PUM1 PUF domain R5-RWS (Homo sapiens, UniProt Q14671 828-1176, C1007R;R1008W;Q1011S)
# Outline: as §1
# PUM1 PUF domain R5-GMI = PUM1 PUF domain R5-GMI (Homo sapiens, UniProt Q14671 828-1176, C1007G;R1008M;Q1011I)
# Outline: as §1
# PUM1 PUF domain R3-VFA = PUM1 PUF domain R3-VFA (Homo sapiens, UniProt Q14671 828-1176, C935V;R936F;Q939A)
# Outline: as §1
# PUM1 PUF domain R3-WYG = PUM1 PUF domain R3-WYG (Homo sapiens, UniProt Q14671 828-1176, C935W;R936Y;Q939G)
# Outline: as §1
# PUM1 PUF domain R8-KFD = PUM1 PUF domain R8-KFD (Homo sapiens, UniProt Q14671 828-1176, N1122K;Y1123F;Q1126D)
# Outline: as §1
# PUM1 PUF domain R3-SRS, sequence (Q14671 828-1176 C935S/Q939S): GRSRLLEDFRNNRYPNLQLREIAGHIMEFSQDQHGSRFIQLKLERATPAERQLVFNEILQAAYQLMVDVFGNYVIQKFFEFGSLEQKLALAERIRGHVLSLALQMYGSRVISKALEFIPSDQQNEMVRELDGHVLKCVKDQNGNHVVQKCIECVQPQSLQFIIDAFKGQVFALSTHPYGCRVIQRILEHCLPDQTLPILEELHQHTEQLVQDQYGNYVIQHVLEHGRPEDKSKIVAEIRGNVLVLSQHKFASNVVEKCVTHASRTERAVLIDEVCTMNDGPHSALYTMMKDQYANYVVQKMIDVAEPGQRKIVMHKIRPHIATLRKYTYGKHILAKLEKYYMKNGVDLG
# PUM1 PUF domain R2-LWT, sequence (Q14671 828-1176 N899L/Y900W/Q903T): as the sequence (Q14671 828-1176 C935S/Q939S) above, with N72L, Y73W, Q76T, S108C, S112Q counted along it
# PUM1 PUF domain R4-APM, sequence (Q14671 828-1176 N971A/H972P/Q975M): as the sequence (Q14671 828-1176 C935S/Q939S) above, with S108C, S112Q, N144A, H145P, Q148M counted along it
# PUM1 PUF domain R4-WAC, sequence (Q14671 828-1176 N971W/H972A/Q975C): as the sequence (Q14671 828-1176 C935S/Q939S) above, with S108C, S112Q, N144W, H145A, Q148C counted along it
# PUM1 PUF domain R1-RHR, sequence (Q14671 828-1176 S863R/R864H/Q867R): as the sequence (Q14671 828-1176 C935S/Q939S) above, with S36R, R37H, Q40R, S108C, S112Q counted along it
# PUM1 PUF domain R8-MRR, sequence (Q14671 828-1176 N1122M/Y1123R/Q1126R): as the sequence (Q14671 828-1176 C935S/Q939S) above, with S108C, S112Q, N295M, Y296R, Q299R counted along it
# PUM1 PUF domain R1-KVR, sequence (Q14671 828-1176 S863K/R864V/Q867R): as the sequence (Q14671 828-1176 C935S/Q939S) above, with S36K, R37V, Q40R, S108C, S112Q counted along it
# PUM1 PUF domain R8-VYP, sequence (Q14671 828-1176 N1122V/Q1126P): as the sequence (Q14671 828-1176 C935S/Q939S) above, with S108C, S112Q, N295V, Q299P counted along it
# PUM1 PUF domain R3-WYG, sequence (Q14671 828-1176 C935W/R936Y/Q939G): as the sequence (Q14671 828-1176 C935S/Q939S) above, with S108W, R109Y, S112G counted along it
# PUM1 PUF domain R3-VFA, sequence (Q14671 828-1176 C935V/R936F/Q939A): as the sequence (Q14671 828-1176 C935S/Q939S) above, with S108V, R109F, S112A counted along it
# PUM1 PUF domain R5-RHC, sequence (Q14671 828-1176 C1007R/R1008H/Q1011C): as the sequence (Q14671 828-1176 C935S/Q939S) above, with S108C, S112Q, C180R, R181H, Q184C counted along it
# PUM1 PUF domain R5-PHG, sequence (Q14671 828-1176 C1007P/R1008H/Q1011G): as the sequence (Q14671 828-1176 C935S/Q939S) above, with S108C, S112Q, C180P, R181H, Q184G counted along it
# PUM1 PUF domain R1-RLC, sequence (Q14671 828-1176 S863R/R864L/Q867C): as the sequence (Q14671 828-1176 C935S/Q939S) above, with S36R, R37L, Q40C, S108C, S112Q counted along it
# PUM1 PUF domain R8-FYR, sequence (Q14671 828-1176 N1122F/Q1126R): as the sequence (Q14671 828-1176 C935S/Q939S) above, with S108C, S112Q, N295F, Q299R counted along it
# PUM1 PUF domain R3-PWL, sequence (Q14671 828-1176 C935P/R936W/Q939L): as the sequence (Q14671 828-1176 C935S/Q939S) above, with S108P, R109W, S112L counted along it
# PUM1 PUF domain R8-MHR, sequence (Q14671 828-1176 N1122M/Y1123H/Q1126R): as the sequence (Q14671 828-1176 C935S/Q939S) above, with S108C, S112Q, N295M, Y296H, Q299R counted along it
# PUM1 PUF domain R3-ACF, sequence (Q14671 828-1176 C935A/R936C/Q939F): as the sequence (Q14671 828-1176 C935S/Q939S) above, with S108A, R109C, S112F counted along it
# PUM1 PUF domain R5-GMI, sequence (Q14671 828-1176 C1007G/R1008M/Q1011I): as the sequence (Q14671 828-1176 C935S/Q939S) above, with S108C, S112Q, C180G, R181M, Q184I counted along it
# PUM1 PUF domain R5-RWS, sequence (Q14671 828-1176 C1007R/R1008W/Q1011S): as the sequence (Q14671 828-1176 C935S/Q939S) above, with S108C, S112Q, C180R, R181W, Q184S counted along it
# PUM1 PUF domain R8-KFD, sequence (Q14671 828-1176 N1122K/Y1123F/Q1126D): as the sequence (Q14671 828-1176 C935S/Q939S) above, with S108C, S112Q, N295K, Y296F, Q299D counted along it
sequence,measurement,setting,value
GGCUAGAACUAGUGGAUCCCCCGGCGCCCGGCGGCUCGAGCCCGGGUAAGUGUAAAGAGUCUGCAUGCCGCCGGGCGCCAUGCCUGCAGGUCGACUCUAGAAAACAUG,binding signal,PUM1 PUF domain R2-LWT,2.4 log2 enrichment (interaction score)
GGCUAGAACUAGUGGAUCCCCCGGCGCCCGGCGGCUCGAGCCCGGGUAAGUGUACAUAGUCUGCAUGCCGCCGGGCGCCAUGCCUGCAGGUCGACUCUAGAAAACAUG,binding signal,PUM1 PUF domain R4-APM,2.11 log2 enrichment (interaction score)
same,binding signal,PUM1 PUF domain R4-WAC,2.99 log2 enrichment (interaction score)
GGCUAGAACUAGUGGAUCCCCCGGCGCCCGGCGGCUCGAGCCCGGGUAAGUGUAAAAAGUCUGCAUGCCGCCGGGCGCCAUGCCUGCAGGUCGACUCUAGAAAACAUG,binding signal,PUM1 PUF domain R2-LWT,5.62 log2 enrichment (interaction score)
GGCUAGAACUAGUGGAUCCCCCGGCGCCCGGCGGCUCGAGCCCGGGUAAGUGUAAAUAGUCUGCAUGCCGCCGGGCGCCAUGCCUGCAGGUCGACUCUAGAAAACAUG,binding signal,PUM1 PUF domain R4-APM,4.28 log2 enrichment (interaction score)
same,binding signal,PUM1 PUF domain R3-ACF,4.04 log2 enrichment (interaction score)
same,binding signal,PUM1 PUF domain R3-PWL,2.76 log2 enrichment (interaction score)
same,binding signal,PUM1 PUF domain R8-MRR,1.68 log2 enrichment (interaction score)
same,binding signal,PUM1 PUF domain R8-VYP,2.77 log2 enrichment (interaction score)
same,binding signal,PUM1 PUF domain R5-PHG,4.89 log2 enrichment (interaction score)
same,binding signal,PUM1 PUF domain R5-RHC,3.15 log2 enrichment (interaction score)
same,binding signal,PUM1 PUF domain R8-FYR,5.38 log2 enrichment (interaction score)
same,binding signal,PUM1 PUF domain R8-MHR,3.92 log2 enrichment (interaction score)
same,binding signal,PUM1 PUF domain R3-SRS,4.33 log2 enrichment (interaction score)
same,binding signal,PUM1 PUF domain R4-WAC,3.2 log2 enrichment (interaction score)
same,binding signal,PUM1 PUF domain R2-LWT,1.6 log2 enrichment (interaction score)
GGCUAGAACUAGUGGAUCCCCCGGCGCCCGGCGGCUCGAGCCCGGGUAAGUGUAAAUUGUCUGCAUGCCGCCGGGCGCCAUGCCUGCAGGUCGACUCUAGAAAACAUG,binding signal,PUM1 PUF domain R1-KVR,5.73 log2 enrichment (interaction score)
same,binding signal,PUM1 PUF domain R1-RLC,1.93 log2 enrichment (interaction score)
same,binding signal,PUM1 PUF domain R1-RHR,2.91 log2 enrichment (interaction score)
GGCUAGAACUAGUGGAUCCCCCGGCGCCCGGCGGCUCGAGCCCGGGUAAGUGUAUAUAGUCUGCAUGCCGCCGGGCGCCAUGCCUGCAGGUCGACUCUAGAAAACAUG,binding signal,PUM1 PUF domain R4-APM,2.03 log2 enrichment (interaction score)
GGCUAGAACUAGUGGAUCCCCCGGCGCCCGGCGGCUCGAGCCCGGGUAAGUGUUAAUAGUCUGCAUGCCGCCGGGCGCCAUGCCUGCAGGUCGACUCUAGAAAACAUG,binding signal,PUM1 PUF domain R5-RWS,6.47 log2 enrichment (interaction score)
same,binding signal,PUM1 PUF domain R5-PHG,4.37 log2 enrichment (interaction score)
same,binding signal,PUM1 PUF domain R5-RHC,5.98 log2 enrichment (interaction score)
same,binding signal,PUM1 PUF domain R5-GMI,2.18 log2 enrichment (interaction score)
GGCUAGAACUAGUGGAUCCCCCGGCGCCCGGCGGCUCGAGCCCGGGUAAGUGUAAUUAGUCUGCAUGCCGCCGGGCGCCAUGCCUGCAGGUCGACUCUAGAAAACAUG,binding signal,PUM1 PUF domain R3-VFA,2.77 log2 enrichment (interaction score)
same,binding signal,PUM1 PUF domain R3-PWL,3.68 log2 enrichment (interaction score)
same,binding signal,PUM1 PUF domain R3-SRS,1.65 log2 enrichment (interaction score)
same,binding signal,PUM1 PUF domain R3-WYG,4.81 log2 enrichment (interaction score)
GGCUAGAACUAGUGGAUCCCCCGGCGCCCGGCGGCUCGAGCCCGGGUAAGUGUAAGUAGUCUGCAUGCCGCCGGGCGCCAUGCCUGCAGGUCGACUCUAGAAAACAUG,binding signal,PUM1 PUF domain R3-VFA,2.39 log2 enrichment (interaction score)
same,binding signal,PUM1 PUF domain R3-SRS,2.81 log2 enrichment (interaction score)
same,binding signal,PUM1 PUF domain R3-WYG,3.09 log2 enrichment (interaction score)
GGCUAGAACUAGUGGAUCCCCCGGCGCCCGGCGGCUCGAGCCCGGGUAAGUGUAAAUCGUCUGCAUGCCGCCGGGCGCCAUGCCUGCAGGUCGACUCUAGAAAACAUG,binding signal,PUM1 PUF domain R1-KVR,1.81 log2 enrichment (interaction score)
same,binding signal,PUM1 PUF domain R1-RLC,3.21 log2 enrichment (interaction score)
same,binding signal,PUM1 PUF domain R1-RHR,2.88 log2 enrichment (interaction score)
GGCUAGAACUAGUGGAUCCCCCGGCGCCCGGCGGCUCGAGCCCGGGUAAGCGUAAAUAGUCUGCAUGCCGCCGGGCGCCAUGCCUGCAGGUCGACUCUAGAAAACAUG,binding signal,PUM1 PUF domain R8-MRR,2.54 log2 enrichment (interaction score)
same,binding signal,PUM1 PUF domain R8-VYP,3.87 log2 enrichment (interaction score)
same,binding signal,PUM1 PUF domain R8-FYR,5.29 log2 enrichment (interaction score)
same,binding signal,PUM1 PUF domain R8-KFD,5.69 log2 enrichment (interaction score)
